According to the supplement of paper PMC11732987, “Enantioselective OTUD7B fragment discovery through chemoproteomics screening and high-throughput optimisation” (Communications Chemistry, 2025):

Experiments:
Assay in all cases: log2 ratio of Biotin-Ahx-Ub-VS probe labelling (fragment/DMSO); higher = less target engagement (more negative = stronger competition), active = hit call of the paper (q ≤ 0.05, log2 ratio ≤ -1)
Details in all cases: compound concentration: 200 uM; treatment time: 3 h
UniProt O00507 = target: UniProt O00507
UniProt O00507, sequence (O00507 whole entry, the tested form may be a part): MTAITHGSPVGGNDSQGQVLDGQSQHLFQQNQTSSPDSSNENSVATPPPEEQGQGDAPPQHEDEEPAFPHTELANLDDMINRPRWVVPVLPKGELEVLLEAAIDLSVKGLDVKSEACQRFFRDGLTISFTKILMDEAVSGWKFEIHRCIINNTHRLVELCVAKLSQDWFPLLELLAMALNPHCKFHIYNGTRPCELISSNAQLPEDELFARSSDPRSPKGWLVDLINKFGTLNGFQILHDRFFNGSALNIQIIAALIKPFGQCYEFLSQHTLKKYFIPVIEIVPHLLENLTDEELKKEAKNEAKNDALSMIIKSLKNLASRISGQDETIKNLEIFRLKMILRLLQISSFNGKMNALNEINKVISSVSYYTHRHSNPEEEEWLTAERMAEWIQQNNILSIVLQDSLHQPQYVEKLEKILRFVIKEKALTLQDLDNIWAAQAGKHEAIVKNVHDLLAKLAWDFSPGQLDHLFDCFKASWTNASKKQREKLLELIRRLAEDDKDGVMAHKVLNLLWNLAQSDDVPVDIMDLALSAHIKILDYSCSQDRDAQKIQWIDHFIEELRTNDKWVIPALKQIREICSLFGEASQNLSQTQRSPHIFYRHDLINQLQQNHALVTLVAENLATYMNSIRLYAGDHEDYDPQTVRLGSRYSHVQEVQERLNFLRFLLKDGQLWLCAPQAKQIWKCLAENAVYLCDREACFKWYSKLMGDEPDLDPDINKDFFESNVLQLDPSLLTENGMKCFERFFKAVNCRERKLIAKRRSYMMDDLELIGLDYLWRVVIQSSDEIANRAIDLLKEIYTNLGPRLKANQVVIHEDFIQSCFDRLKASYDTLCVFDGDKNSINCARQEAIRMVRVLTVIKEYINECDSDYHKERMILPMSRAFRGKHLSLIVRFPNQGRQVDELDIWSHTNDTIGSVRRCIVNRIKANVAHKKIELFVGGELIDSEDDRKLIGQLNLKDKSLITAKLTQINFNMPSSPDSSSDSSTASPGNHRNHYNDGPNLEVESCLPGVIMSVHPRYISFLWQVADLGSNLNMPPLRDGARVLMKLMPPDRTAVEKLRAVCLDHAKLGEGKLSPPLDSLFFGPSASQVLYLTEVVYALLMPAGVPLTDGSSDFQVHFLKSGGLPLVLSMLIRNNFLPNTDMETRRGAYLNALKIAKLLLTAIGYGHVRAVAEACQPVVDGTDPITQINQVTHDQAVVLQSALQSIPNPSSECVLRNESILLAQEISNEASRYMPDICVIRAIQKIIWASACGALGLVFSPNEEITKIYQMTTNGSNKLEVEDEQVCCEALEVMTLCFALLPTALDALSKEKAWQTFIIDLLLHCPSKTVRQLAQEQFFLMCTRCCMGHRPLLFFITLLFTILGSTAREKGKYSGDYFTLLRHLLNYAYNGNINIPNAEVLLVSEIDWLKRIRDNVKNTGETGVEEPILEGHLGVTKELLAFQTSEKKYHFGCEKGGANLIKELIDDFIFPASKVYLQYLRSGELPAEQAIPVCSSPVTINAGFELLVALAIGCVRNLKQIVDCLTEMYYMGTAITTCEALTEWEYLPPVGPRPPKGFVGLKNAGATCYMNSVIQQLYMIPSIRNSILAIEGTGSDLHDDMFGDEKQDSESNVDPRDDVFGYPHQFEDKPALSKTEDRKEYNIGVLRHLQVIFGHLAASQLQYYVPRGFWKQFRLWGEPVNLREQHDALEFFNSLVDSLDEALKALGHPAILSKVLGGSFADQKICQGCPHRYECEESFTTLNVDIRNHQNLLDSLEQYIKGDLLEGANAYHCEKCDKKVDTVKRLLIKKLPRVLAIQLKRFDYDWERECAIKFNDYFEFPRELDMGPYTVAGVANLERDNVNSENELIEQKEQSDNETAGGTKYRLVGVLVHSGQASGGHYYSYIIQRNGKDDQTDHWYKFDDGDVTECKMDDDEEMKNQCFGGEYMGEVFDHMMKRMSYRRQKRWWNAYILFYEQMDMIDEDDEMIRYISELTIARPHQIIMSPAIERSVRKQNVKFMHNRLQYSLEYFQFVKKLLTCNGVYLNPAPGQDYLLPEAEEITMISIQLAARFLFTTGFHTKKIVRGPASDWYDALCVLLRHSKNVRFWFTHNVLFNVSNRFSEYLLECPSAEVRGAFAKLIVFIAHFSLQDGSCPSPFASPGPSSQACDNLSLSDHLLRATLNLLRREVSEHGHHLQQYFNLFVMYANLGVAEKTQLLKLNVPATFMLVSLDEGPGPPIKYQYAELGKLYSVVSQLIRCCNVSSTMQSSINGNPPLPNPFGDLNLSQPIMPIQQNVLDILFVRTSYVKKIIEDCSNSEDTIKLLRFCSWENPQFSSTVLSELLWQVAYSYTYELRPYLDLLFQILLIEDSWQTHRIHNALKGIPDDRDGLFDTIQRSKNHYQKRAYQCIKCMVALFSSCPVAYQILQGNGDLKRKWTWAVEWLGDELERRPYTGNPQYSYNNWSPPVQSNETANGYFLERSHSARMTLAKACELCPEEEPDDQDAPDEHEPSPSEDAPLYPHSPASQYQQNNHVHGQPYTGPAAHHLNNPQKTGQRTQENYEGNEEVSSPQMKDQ
Outline: (§1)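 Using Biotin-Ahx-Ub-VS at 0.5 µM final for 1 h, DUBs were labelled in HEK293T lysate (495 µg per sample) that had first been treated in triplicate with fragment at 200 µM or vehicle for 3 h. NeutrAvidin enrichment, LysC and trypsin digestion and diaPASEF LC-MS/MS followed. Spectronaut label-free quantities were global-median-normalised. Values are average log2 fragment/vehicle ratios by unpaired t-test, using proteins with ≥2 unique peptides.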

UniProt P51784 = target: UniProt P51784
UniProt P51784, sequence (P51784 whole entry): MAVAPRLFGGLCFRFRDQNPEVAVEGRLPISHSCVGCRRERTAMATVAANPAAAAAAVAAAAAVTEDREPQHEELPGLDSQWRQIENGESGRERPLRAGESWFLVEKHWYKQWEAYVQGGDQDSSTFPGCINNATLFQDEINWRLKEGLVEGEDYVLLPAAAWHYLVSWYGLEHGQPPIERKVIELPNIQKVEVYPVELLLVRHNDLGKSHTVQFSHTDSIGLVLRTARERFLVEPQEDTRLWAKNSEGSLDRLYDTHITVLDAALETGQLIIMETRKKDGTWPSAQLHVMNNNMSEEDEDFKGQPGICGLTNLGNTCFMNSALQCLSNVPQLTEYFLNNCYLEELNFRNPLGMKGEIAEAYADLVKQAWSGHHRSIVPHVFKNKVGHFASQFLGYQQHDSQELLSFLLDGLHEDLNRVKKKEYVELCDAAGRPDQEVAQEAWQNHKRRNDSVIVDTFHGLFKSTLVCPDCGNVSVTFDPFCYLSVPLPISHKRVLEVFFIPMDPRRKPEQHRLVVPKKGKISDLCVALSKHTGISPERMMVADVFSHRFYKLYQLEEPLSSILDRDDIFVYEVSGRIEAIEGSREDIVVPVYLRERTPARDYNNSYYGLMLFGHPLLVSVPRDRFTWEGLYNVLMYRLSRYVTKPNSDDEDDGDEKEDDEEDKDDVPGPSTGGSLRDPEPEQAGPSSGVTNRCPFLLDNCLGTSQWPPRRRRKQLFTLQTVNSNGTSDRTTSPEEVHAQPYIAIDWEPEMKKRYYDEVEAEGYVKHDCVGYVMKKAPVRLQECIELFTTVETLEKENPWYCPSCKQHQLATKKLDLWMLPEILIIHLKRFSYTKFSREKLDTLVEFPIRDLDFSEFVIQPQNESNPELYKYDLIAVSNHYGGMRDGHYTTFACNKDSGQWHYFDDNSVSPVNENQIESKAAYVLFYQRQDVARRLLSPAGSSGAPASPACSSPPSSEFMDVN
Outline: as §1

UniProt Q5T2D3 = target: T1, UniProt Q5T2D3
T1 sequence (whole entry): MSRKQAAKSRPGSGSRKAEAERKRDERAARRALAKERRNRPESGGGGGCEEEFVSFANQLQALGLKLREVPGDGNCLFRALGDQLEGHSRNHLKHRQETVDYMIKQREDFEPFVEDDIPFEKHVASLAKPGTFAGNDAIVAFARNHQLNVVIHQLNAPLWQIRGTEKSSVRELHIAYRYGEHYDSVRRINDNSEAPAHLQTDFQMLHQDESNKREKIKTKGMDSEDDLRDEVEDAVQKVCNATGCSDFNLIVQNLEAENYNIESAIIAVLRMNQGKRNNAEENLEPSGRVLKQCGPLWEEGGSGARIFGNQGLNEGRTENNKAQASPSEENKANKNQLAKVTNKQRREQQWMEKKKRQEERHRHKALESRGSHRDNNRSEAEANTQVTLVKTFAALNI
Outline: as §1

UniProt Q8TE49 = target: T2, UniProt Q8TE49
T2 sequence (whole entry): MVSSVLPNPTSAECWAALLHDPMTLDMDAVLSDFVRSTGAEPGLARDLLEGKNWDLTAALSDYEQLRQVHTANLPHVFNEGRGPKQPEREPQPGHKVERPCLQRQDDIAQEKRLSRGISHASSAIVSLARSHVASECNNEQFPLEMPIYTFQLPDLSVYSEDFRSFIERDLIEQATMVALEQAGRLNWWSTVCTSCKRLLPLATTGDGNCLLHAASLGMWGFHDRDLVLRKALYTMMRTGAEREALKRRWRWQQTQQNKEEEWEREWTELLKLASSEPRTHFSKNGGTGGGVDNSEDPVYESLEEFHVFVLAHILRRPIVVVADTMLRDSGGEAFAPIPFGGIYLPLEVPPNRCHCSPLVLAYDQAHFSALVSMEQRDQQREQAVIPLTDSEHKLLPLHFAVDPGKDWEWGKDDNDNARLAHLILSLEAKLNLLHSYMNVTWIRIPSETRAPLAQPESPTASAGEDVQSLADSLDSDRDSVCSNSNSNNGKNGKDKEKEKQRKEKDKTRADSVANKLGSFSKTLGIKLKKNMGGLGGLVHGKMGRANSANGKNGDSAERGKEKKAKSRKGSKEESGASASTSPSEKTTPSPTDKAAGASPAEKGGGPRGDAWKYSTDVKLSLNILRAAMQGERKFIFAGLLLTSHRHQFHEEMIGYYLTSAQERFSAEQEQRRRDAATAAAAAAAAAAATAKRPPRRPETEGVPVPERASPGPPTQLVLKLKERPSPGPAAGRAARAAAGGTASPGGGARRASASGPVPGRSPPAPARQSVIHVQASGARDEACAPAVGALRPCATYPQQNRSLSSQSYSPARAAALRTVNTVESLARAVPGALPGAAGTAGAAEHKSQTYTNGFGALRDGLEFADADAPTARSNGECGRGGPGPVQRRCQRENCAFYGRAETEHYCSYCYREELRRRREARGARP
Outline: as §1

UniProt Q9P2H5 = target: T3, UniProt Q9P2H5
T3 sequence (whole entry): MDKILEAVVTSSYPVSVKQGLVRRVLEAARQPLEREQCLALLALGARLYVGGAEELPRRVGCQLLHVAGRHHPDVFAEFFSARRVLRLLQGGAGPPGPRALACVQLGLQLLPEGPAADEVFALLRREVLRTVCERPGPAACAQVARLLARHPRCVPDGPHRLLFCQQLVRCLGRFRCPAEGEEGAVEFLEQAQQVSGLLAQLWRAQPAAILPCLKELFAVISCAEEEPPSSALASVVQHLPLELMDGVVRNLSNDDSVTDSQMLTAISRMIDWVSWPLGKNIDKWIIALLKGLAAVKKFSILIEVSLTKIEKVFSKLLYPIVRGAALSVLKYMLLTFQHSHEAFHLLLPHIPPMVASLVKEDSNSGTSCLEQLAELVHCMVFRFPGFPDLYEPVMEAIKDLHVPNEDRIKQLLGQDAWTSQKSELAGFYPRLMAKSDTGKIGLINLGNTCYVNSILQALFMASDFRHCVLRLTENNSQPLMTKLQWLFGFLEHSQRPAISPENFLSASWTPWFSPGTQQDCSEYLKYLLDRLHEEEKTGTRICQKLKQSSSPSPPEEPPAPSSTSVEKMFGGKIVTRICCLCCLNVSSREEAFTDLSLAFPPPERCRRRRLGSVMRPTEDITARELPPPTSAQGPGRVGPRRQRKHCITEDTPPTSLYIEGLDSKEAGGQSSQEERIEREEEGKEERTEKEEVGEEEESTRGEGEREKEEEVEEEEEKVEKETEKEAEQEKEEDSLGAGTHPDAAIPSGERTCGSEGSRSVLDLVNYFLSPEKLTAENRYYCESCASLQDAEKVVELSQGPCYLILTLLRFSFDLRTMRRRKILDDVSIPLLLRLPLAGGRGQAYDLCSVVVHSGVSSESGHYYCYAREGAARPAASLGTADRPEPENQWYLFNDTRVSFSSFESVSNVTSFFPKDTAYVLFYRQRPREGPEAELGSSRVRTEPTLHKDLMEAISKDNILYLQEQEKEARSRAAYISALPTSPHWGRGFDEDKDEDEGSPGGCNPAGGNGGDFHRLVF
Outline: as §1

UniProt Q9UGI0 = target: T4, UniProt Q9UGI0
T4 sequence (whole entry): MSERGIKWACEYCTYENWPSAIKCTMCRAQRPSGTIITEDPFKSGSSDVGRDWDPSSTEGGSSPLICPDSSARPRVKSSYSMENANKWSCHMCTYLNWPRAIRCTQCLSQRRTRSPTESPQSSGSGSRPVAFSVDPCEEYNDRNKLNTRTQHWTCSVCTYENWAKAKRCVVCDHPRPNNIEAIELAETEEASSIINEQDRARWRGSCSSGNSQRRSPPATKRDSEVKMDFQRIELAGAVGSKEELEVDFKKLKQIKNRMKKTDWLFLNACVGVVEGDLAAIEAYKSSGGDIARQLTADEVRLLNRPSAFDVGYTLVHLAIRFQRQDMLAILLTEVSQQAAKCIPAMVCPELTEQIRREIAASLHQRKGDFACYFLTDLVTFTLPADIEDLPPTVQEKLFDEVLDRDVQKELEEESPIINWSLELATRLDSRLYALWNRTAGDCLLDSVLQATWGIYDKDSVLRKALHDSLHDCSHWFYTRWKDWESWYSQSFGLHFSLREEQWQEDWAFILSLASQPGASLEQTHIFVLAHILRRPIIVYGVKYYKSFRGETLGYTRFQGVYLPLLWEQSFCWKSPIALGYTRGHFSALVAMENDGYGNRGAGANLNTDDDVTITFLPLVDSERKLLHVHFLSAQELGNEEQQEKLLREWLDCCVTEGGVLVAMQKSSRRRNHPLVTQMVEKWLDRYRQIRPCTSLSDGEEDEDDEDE
Outline: as §1

YOD1 = target: T5, YOD1 (UniProt Q5VVQ6)
T5 sequence (whole entry): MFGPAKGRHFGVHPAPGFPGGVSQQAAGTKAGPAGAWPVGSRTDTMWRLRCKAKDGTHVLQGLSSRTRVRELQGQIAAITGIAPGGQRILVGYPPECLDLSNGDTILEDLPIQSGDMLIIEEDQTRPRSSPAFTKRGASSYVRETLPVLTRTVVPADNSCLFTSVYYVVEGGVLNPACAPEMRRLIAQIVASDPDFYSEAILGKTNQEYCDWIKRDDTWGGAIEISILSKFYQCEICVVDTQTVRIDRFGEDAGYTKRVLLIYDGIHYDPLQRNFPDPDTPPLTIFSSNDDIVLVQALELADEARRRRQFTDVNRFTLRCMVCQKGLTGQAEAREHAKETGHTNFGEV
Outline: as §1

Measured: log2 ratio of Biotin-Ahx-Ub-VS probe labelling

O=C(CCl)Nc1cc(Cl)ccc1-n1cncn1
inactive: UniProt P51784 -0.871 | UniProt Q5T2D3 -0.95 | UniProt Q9P2H5 -0.954
active: UniProt O00507 -1.06 | UniProt Q8TE49 -1.44 | UniProt Q9UGI0 -1.05 | YOD1 -1.12

O=C(CCl)NC1(c2ccc3c(c2)OCCO3)CCCC1
inactive: UniProt O00507 -0.152 | UniProt P51784 -0.000106 | UniProt Q5T2D3 -0.339 | UniProt Q8TE49 -0.447 | UniProt Q9P2H5 -0.3 | UniProt Q9UGI0 -0.26 | YOD1 -0.199

O=C(CN1CCN(C(=O)CCl)CC1)Nc1cccc(F)c1
inactive: UniProt O00507 0.00838 | UniProt P51784 -0.0576 | UniProt Q5T2D3 -0.264 | UniProt Q8TE49 -0.292 | UniProt Q9P2H5 -0.486 | UniProt Q9UGI0 -0.37 | YOD1 0.0312

O=C(CCl)Nc1ccc(N2CCCC2=O)cc1
inactive: UniProt O00507 -0.208 | UniProt P51784 0.297 | UniProt Q5T2D3 0.165 | UniProt Q8TE49 0.0701 | UniProt Q9P2H5 0.00543 | UniProt Q9UGI0 -0.752 | YOD1 0.137

Cc1ccc(C(=O)NCCNC(=O)CCl)cc1
inactive: UniProt O00507 -0.256 | UniProt P51784 0.00304 | UniProt Q5T2D3 -0.199 | UniProt Q8TE49 -0.373 | UniProt Q9P2H5 -0.35 | UniProt Q9UGI0 -0.456 | YOD1 -0.0895
